# Measured values from PubChem BioAssay (NCI).
# Compounds without any hit were thinned out: in the full panel of roughly 83,000, 20% have a hit.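 Note: values are percent growth. 100 is the growth of untreated cells, values between 100 and 0 indicate rising inhibition; between -100 and 0 indicates cell death.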 A number with no mark means an inactive call. The source made the active and inactive calls. Rule for the calls: active = growth percent below 10; inactive = the rest.
# What was measured:
# Assay in all cases: NCI-60 one-dose screen, 48 h (100 = growth as untreated, 0 = no growth, -100 = all killed)
# Details in all cases: 10 µM
# [1] = tested on: NCI-H23 lung
# [2] = tested on: NCI-H226 lung
# [3] = tested on: NCI-H322M lung
# [4] = tested on: HOP-62 NSCLC
# [5] = tested on: NCI-H460 lung
# [6] = tested on: NCI-H522 lung
# [7] = tested on: A549/ATCC NSCLC
# [8] = tested on: 786-0 renal
# [9] = tested on: COLO 205 colon
# [10] = tested on: DU-145 prostate
# [11] = tested on: K-562 leukemia
# [12] = tested on: MALME-3M melanoma
# [13] = tested on: MDA-MB-231 breast
# [14] = tested on: RXF 393 renal
# [15] = tested on: SF-268 CNS
# [16] = tested on: SF-295 CNS
# [17] = tested on: SF-539 CNS
# [18] = tested on: UACC-257 melanoma
# [19] = tested on: M14 melanoma
# [20] = tested on: HCT-15 colon
Compound,growth [1],growth [2],growth [3],growth [4],growth [5],growth [6],growth [7],growth [8],growth [9],growth [10],growth [11],growth [12],growth [13],growth [14],growth [15],growth [16],growth [17],growth [18],growth [19],growth [20]
CC/C(=C(/c1ccc(OCCN(C)C)cc1)c1ccc(OC(=O)CCCCC(=O)c2c(C)[nH]c(/C=C3\N=C(c4ccc[nH]4)C=C3OC)c2C)cc1)c1ccccc1,86.7%,54.4%,72.2%,77.9%,61.2%,4.55% (active),52.4%,67.4%,72%,34.2%,7.12% (active),39.5%,-17.5% (active),37.2%,51.5%,72.6%,78.6%,90.1%,-1.63% (active),27.1%
N=C(N)c1ccc(-c2ccc(-c3ccco3)o2)cc1,94.8%,77.8%,67%,81.7%,62.8%,95%,68.7%,79.9%,-90.2% (active),88.2%,7.46% (active),53%,52.4%,62.5%,74.4%,61.4%,83.1%,64.2%,74%,31.2%
Nc1c(C(=O)Nc2ccccc2)sc2nc3c(cc12)CCCC3,38%,52.8%,56.9%,49.9%,10.9%,29.7%,21.7%,57%,1.79% (active),11.1%,13.6%,52%,56%,-24.3% (active),54.7%,5.09% (active),-3.86% (active),59.2%,22.7%,24.8%
CSc1nc(=O)n(Cc2ccc(F)cc2)c(=O)n1Cc1ccc(C)cc1,101%,101%,112%,101%,105%,110%,88.5%,100%,94.6%,107%,91.1%,97.6%,103%,113%,96.6%,79.8%,108%,106%,99.7%,102%
Cc1nc2c(c(=O)[nH]1)OCN(Cc1ccccc1)C2,100%,103%,105%,107%,110%,111%,112%,101%,112%,108%,88%,87%,107%,118%,103%,107%,109%,97.8%,101%,99.4%
O=c1[nH]c2ccc(Cl)cc2c2ccccc12,86.6%,85.1%,42.5%,72.2%,42.7%,109%,79.5%,49.5%,86.5%,78.2%,110%,60.7%,78.2%,61.1%,79.4%,97.9%,80.1%,105%,94.7%,93.3%
Cc1nc2ccccc2c(N)c1-c1cc(C)c2c(C)nc3ccccc3c2n1,44.8%,98.8%,10.7%,58.4%,-75.8% (active),68.6%,-75.4% (active),-89.2% (active),-91% (active),-82.4% (active),-36.1% (active),95.3%,-80.2% (active),-80.3% (active),-67.5% (active),85.2%,-71.9% (active),105%,39.3%,-90% (active)
Nc1c(C(=O)Nc2cccc(F)c2)sc2nc3c(cc12)C(=O)CCC3,41.6%,64.6%,58.8%,69.3%,11.5%,5.31% (active),27.6%,51.6%,-3.2% (active),-12.7% (active),20.1%,32.4%,40.8%,-14.3% (active),73.5%,7.23% (active),-17.4% (active),57.3%,15.3%,25.8%
COc1cc(-c2cc(/C=C/C(=O)c3ccc(F)c(F)c3)[nH]n2)cc(OC)c1OC,55.9%,65.6%,74.1%,78.7%,58.1%,47.4%,36.4%,80.5%,61.4%,72.9%,29.8%,72.5%,49.7%,76.9%,61.7%,10.4%,65.6%,80.8%,67.9%,46.6%
Fc1cc(C(F)(F)F)ccc1-c1cncnc1NC1CCCCCC1,92.6%,82.6%,104%,93.1%,102%,91.3%,85.4%,97.9%,105%,101%,91.3%,118%,91%,88.5%,115%,94.5%,94.8%,93.9%,105%,95.6%
CSC1=NCCCC1,112%,97.3%,113%,112%,108%,102%,102%,111%,113%,118%,104%,109%,123%,108%,109%,110%,111%,100%,108%,101%
Cn1c([N+](=O)[O-])cnc1/C=C1\Oc2ccccc2C1=O,-18% (active),-7.33% (active),18.6%,-10.3% (active),-39.5% (active),-48.5% (active),-31.4% (active),-10.9% (active),-64.6% (active),-8.91% (active),3.53% (active),-71.1% (active),-31.7% (active),-68.9% (active),-49% (active),-1.94% (active),-43.4% (active),-57% (active),-43.3% (active),6.69% (active)
c1ccc(CNc2ncnc3scc(-c4cccs4)c23)nc1,53.5%,68.1%,86.3%,65%,77.4%,60.4%,56.6%,79.6%,89.7%,92.1%,42.7%,89.5%,59.9%,73.6%,79.7%,41.2%,72.7%,46.1%,70.7%,76%
Clc1cc2c(c(CSc3nc4ccccc4n4cccc34)c1)OCOC2,77.9%,134%,83.2%,88.2%,66.6%,59.8%,29.9%,93.4%,84.1%,106%,74.4%,88.2%,65.8%,34.2%,85.4%,79.5%,67.2%,61.3%,87.5%,71.4%
Nc1ncn(C2OC(CO)C(O)C2O)c(=O)n1 (stereo not given),30.3%,29%,-0.0643% (active),-23% (active),-1.43% (active),-12.7% (active),20.7%,12.2%,2.62% (active),-9.86% (active),-24% (active),15.1%,0.46% (active),10.6%,23.9%,15.4%,-24.4% (active),14.8%,1.16% (active),-15.3% (active)
CC(=O)CSC(C)=O,108%,99%,104%,101%,103%,105%,99.6%,102%,119%,117%,106%,89.6%,99.7%,109%,105%,91.8%,95.2%,100%,103%,103%

Compound,growth [1],growth [2],growth [3],growth [4],growth [5],growth [6],growth [7],growth [8],growth [9],growth [10],growth [11],growth [12],growth [13],growth [14],growth [15],growth [16],growth [17],growth [18],growth [19],growth [20]
CC(=O)c1nc2ccccc2n1CCNC(N)=O,82.1%,100%,95%,70.3%,55.2%,61.8%,62.3%,95.1%,69.7%,93.2%,44.1%,55.8%,77.2%,90.9%,71.9%,127%,79.7%,94.8%,73.8%,103%
CCCCCCN(CCCCCC)CC(O)c1ccc2c3c(cccc13)CC2 (stereo not given),30.5%,69.9%,65.9%,85.2%,42.6%,30.1%,64.1%,43.1%,64.1%,76.4%,46.2%,71.7%,72.9%,67.2%,76.4%,49.4%,70%,67.9%,28.2%,44.2%
O=C(O)c1ccc(P(=O)(O)O)c([N+](=O)[O-])c1,115%,94.4%,102%,101%,103%,99.1%,93%,110%,112%,108%,107%,97.7%,108%,105%,110%,99.2%,104%,92.2%,114%,102%
CC(C)(C)c1ccc(N2CSC(=S)N(c3ccc(C(C)(C)C)cc3)C2)cc1,86.5%,93.2%,86.7%,88.2%,91.7%,-14.2% (active),38%,103%,92.5%,123%,90.1%,85.8%,97.4%,144%,109%,99.9%,97.9%,-6.73% (active),95.9%,94.7%
COc1ccc(-c2nn(-c3cccc(NC(=O)Nc4ccc(Cl)c(C(F)(F)F)c4)c3)cc2-c2ccncc2)cc1Cl,9.49% (active),22.4%,19.1%,25.2%,1.08% (active),-8.34% (active),8.45% (active),19%,-33.3% (active),22.7%,15.4%,-8.87% (active),0.455% (active),19.3%,31%,-2.09% (active),-7.12% (active),-7.89% (active),6.17% (active),16.3%
Cc1ccc(C(=O)N2C/C(=C/c3ccc(F)cc3)C(=O)/C(=C/c3ccc(F)cc3)C2)cc1,97.6%,86.9%,90.6%,96.4%,101%,67.7%,94.5%,91.6%,111%,101%,44.2%,98.5%,83.4%,90.4%,85.2%,92.5%,93.2%,94.4%,84.8%,95.1%
Nc1ccc2c(c1)Cc1cc(N)c(Br)cc1-2,92.1%,106%,113%,93.4%,97%,96.7%,100%,120%,107%,121%,99.7%,104%,116%,111%,109%,76.8%,83.1%,109%,102%,97.3%
COC(=O)[C@@H]1[C@H](O)[C@H](C)[C@H](O)[C@@](C)(O)/C=C\C=C(C)C(=O)Nc2c(C)c(OC(C)=O)c3c(c2O)C(=O)C(C)=C2OCOC(=C23)C(C)=C[C@@](C)(O)[C@H](O)[C@@H](C)[C@H]1OC(C)=O,101%,109%,125%,111%,127%,105%,110%,95.2%,112%,85.5%,89%,101%,98.8%,104%,113%,98%,100%,107%,122%,74.7%
OCC1OC(n2cnc3c(N/N=C\c4ccccn4)ncnc32)C(O)C1O (stereo not given),27.1%,11.3%,7.28% (active),10%,1.62% (active),38.7%,24.6%,16.2%,22.7%,17.7%,17.6%,-14.6% (active),42.5%,33.4%,21.5%,-1.12% (active),9.72% (active),38%,8.81% (active),25.8%
Cc1ccc(Nc2nnc(-c3cc(-c4ccncc4)n(-c4ccccc4)n3)s2)cc1,90.5%,86.2%,98.7%,114%,56.8%,84.5%,60.5%,41.9%,73.8%,107%,27%,74.8%,18.9%,57.5%,113%,21.9%,91.6%,110%,61.9%,9.74% (active)
COc1ccc(-c2nsc3c2NC(=O)CC3c2ccc(F)cc2)cc1 (stereo not given),59.5%,75.2%,39.6%,44.3%,17.2%,3.06% (active),27.2%,57.5%,9.44% (active),58.7%,10.1%,31.1%,68.7%,62.9%,63.4%,37.5%,43.9%,58.3%,24%,24.4%
O=C1C(c2ccccc2)C2C=CC(C2)N1O (stereo not given),105%,101%,102%,105%,111%,96.4%,112%,102%,104%,114%,96.9%,109%,102%,104%,107%,122%,113%,105%,111%,106%
O=C1Nc2ccc(Cl)cc2/C1=C\c1c(-c2ccc(Cl)cc2)nc2sc(C3CC3)nn12,67%,29.7%,61.3%,-0.353% (active),51.4%,42.9%,56.4%,31.8%,71.9%,59.2%,76.1%,42%,43.7%,21.1%,34%,41.4%,8.81% (active),63.2%,74.2%,77.6%
CCOCC(=O)C(C#N)c1ccc(Cl)c(Cl)c1 (stereo not given),106%,88.8%,102%,90.9%,107%,94.4%,101%,101%,115%,113%,94.6%,106%,105%,94.8%,106%,89.3%,94.8%,92%,113%,89.9%
O=C(Nc1cccc(-n2cc(-c3ccncc3)c(-c3ccc(O)c(Cl)c3)n2)c1)c1cc(C(F)(F)F)cc(C(F)(F)F)c1,57.5%,75.9%,74.3%,78.9%,21.5%,24.3%,33.7%,71.4%,94.8%,73.5%,35.9%,70.4%,-45% (active),33.5%,76.8%,24.9%,56.1%,66.9%,59.6%,44.9%
